Compound activity (PubChem BioAssay)
DAX1 inh – inhibitors of DAX1 repression of SF-1 activated StAR promoter; HEK293T StAR-luciferase reporter, SF-1/DAX-1 repression relief; inhibition, % at 6.8 µM; 370,000 tested, 1.1% active;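 active means inhibition above the mean over all tested compounds plus 3 SD, cut at about 3.6% in these data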;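 further: higher inhibition means more luminescence from relief of DAX-1 repression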
hgDAF12 agonist – hgDAF-12 agonism, primary luciferase screen. HEK293 GAL4-hgDAF12 UAS-luciferase reporter, agonist luminescence; normalized to butyrate control. AID 687014. activation, % at 6.8 µM. 370,000 tested, 1.8% active;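 active means activation above a cutoff set at the mean of all screened compounds plus 3 SD, cut at about 10% in these data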
esBAF inh – SWI/SNF esBAF complex inhibition; reporter increase, % at 12.5 µM; AID 602393; mouse ES cells, Bmi1-luciferase knock-in reporter, 24 h; 100% = twice the neutral-well signal; 350,000 tested, 2% active; in the data active means activation above about 40%;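 further: a rise in the Bmi1 reporter signal indicates esBAF inhibition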
hcDAF12 agonist – activates DAF-12 receptor from parasite H. contortus; 370,000 tested, 1.4% active; HEK293 hcDAF-12 lit1-tk-luc reporter, luminescence; 0% DMSO, 100% Δ7-dafachronic acid; activation, % at 6.8 µM; AID 652067;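 active means activation above the mean of all tested compounds plus 3 SD, cut at about 5.5% in these data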
Wnt bcat act – activates Wnt/beta-catenin signaling in a reporter cell assay | activator, plate reader | 300,000 tested, 1.2% active | activation, % at 9.35 µM; in the data active means activation above about 30%, passing the limit was not always enough
ssDAF12 agonist – activates DAF-12 receptor from parasite S. stercoralis | HEK293 ssDAF-12/GRIP1 lit1-tk-luc reporter, luminescence; % of 3 µM dafachronic acid response | activation, % at 6.8 µM | 370,000 tested, 1% active | AID 652126;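 active means activation above the mean over all tested compounds plus 3 SD, cut at about 0.9% in these data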
Hits are given with their value; – = inactive; ? = inconclusive; · = not tested or not shown. This is a sample that favours compounds with a hit; in the whole collection about 4.2% have one here.

SMILES	DAX1 inh	hgDAF12 agonist	esBAF inh	hcDAF12 agonist	Wnt bcat act	ssDAF12 agonist
Nc1cnc(Nc2ccc(Br)cc2)nc1N	–	–	52.7	–	–	–
CC(C)N1CCC(=NNC(=O)c2ccccc2[N+](=O)[O-])CC1	–	–	·	–	–	–
COc1ccc(O)c(/C=N/N2CCCCC2)c1	–	–	–	–	33	–
CCOc1ccc2nc(N3CCC(C(=O)Nc4nnc(CC)s4)CC3)sc2c1	–	–	48	–	–	–
COC(=O)c1ccc(/C=C/c2ccc3cccc(OC(C)=O)c3n2)cc1	–	12	·	–	·	–
CC1CCCCN1S(=O)(=O)c1ccc(C(=O)Nc2sccc2C(N)=O)cc1 (stereo unspecified)	–	–	82.6	–	–	–
O=C(Nc1nc2ccsc2c(=O)s1)c1ccc(F)cc1	–	–	·	–	–	–
Cc1ccc(Oc2nc3c(c(=O)n(C)c(=O)n3C)n2C)cc1C	–	–	·	–	–	–
Cc1ccc(C(=O)Nc2ccc3c(c2)OCCO3)c(C)c1	–	–	–	–	–	–
Cc1cccc(N2C(=O)C3C4C=CC(C5CC45)C3C2=O)n1 (stereo unspecified)	–	–	·	–	–	–
Cc1cccc(C(=O)Nc2ccc(N3CCN(S(C)(=O)=O)CC3)cc2)c1	–	11	–	–	–	–
O=C(O)C(Cc1ccccc1)N1C(=O)c2cccc3cccc(c23)C1=O (stereo unspecified)	–	–	·	–	–	1.7
O=C(CCCc1ccccc1)Nc1ccccc1[N+](=O)[O-]	–	–	52.6	–	–	–
CC(=O)Nc1ccc(N/C=C/C(=O)c2ccc(Cl)cc2)cc1	–	–	59	–	–	–
Clc1ccc(C=NN2CCCCCC2)cc1Cl	–	–	·	–	56	–
Cc1cc(OCCN2CCOCC2)ccc1Cl	–	12.5	42.6	–	–	–
COc1cccc2c1C(=O)c1c(O)c3c(c(O)c1C2=O)CC(O)(C(C)=O)CC3OC1CC(N(C)C)C(O)C(C)O1 (stereo unspecified)	–	–	·	–	–	–
COC(=O)C[C@@H]1CC[C@@H]2[C@H](COc3ccc(NC(=O)Nc4ccc(C#N)cc4)cc3C(=O)N2C)O1	·	·	–	·	·	·
CCOC(=O)c1c(C)oc2cc(Cl)c(O)c(CN(C)C)c12	–	12.8	–	–	–	–
O=c1[nH]cnc2nc(-c3ccccc3)c(-c3ccccc3)nc12	–	–	–	–	–	–
Cc1ccc(SCCSc2nc(C)cc(=O)[nH]2)cc1	–	–	–	–	33.9	–
C=CCn1c(COc2ccc(OC)cc2)nnc1SCn1nnc2ccccc2c1=O	–	–	·	–	–	6.3
Clc1cccc(CSc2ncn(-c3ccccc3)n2)c1	–	–	42	–	–	–
CNC[C@@H]1Oc2c(NC(=O)Nc3ccc(C(F)(F)F)cc3)cccc2C(=O)N([C@H](C)CO)C[C@H]1C	·	·	–	·	·	·
C[C@@H]1CN([C@H](C)CO)C(=O)c2cccc(NS(=O)(=O)c3ccc(F)cc3)c2O[C@@H]1CN(C)C(=O)Nc1ccccc1	·	·	–	·	·	·
SMILES	DAX1 inh	hgDAF12 agonist	esBAF inh	hcDAF12 agonist	Wnt bcat act	ssDAF12 agonist
CSc1nsc(SCC(=O)Nc2ccc(OC(C)=O)cc2)n1	–	11.0	·	–	40.7	–
O=C(Nc1ccccc1)Nc1ccc(Br)c(Cl)c1	–	12	75	6.5	–	–
O=C(COc1cccnc1[N+](=O)[O-])Nc1cc(Cl)ccc1Cl	–	–	48	–	–	–
Cc1ccc(CC(=O)Nc2nc3ccccc3s2)cc1	–	–	·	–	·	–
Cc1cccc(-c2ccc3c(c2)C2CC3CCN2Cc2ccc3c(c2)OCO3)c1 (stereo unspecified)	4.0	–	–	–	–	–
COc1ccccc1C1C(C#N)=C(N)N(N(C)C)C2=C1C(=O)CC(C)(C)C2 (stereo unspecified)	–	–	–	–	40	–
Cc1nc(-c2ccc(Cl)cc2)sc1C1(C)CC(c2ccccc2)=NO1 (stereo unspecified)	–	–	58.9	–	–	–
O=C(c1ccccc1)c1ccc2nc(-c3ccco3)c(-c3ccco3)nc2c1	–	–	–	–	36.4	–
c1cc2c(cc1Nc1nc(-c3ccc4c(c3)OCO4)cs1)OCCO2	–	–	–	–	·	–
O=C(/C=C/c1cccc([N+](=O)[O-])c1)c1ccco1	–	–	–	–	–	–
C[C@@H]1CCCCO[C@H](CN(C)C(=O)C2CCCCC2)[C@H](C)CN([C@H](C)CO)C(=O)c2cc(NC(=O)NC3CCCCC3)ccc2O1	·	·	–	·	·	·
Cc1cc(/C=N/NC(=O)c2cccc(N(C)C)c2)c(C)n1-c1cc(C(=O)O)cc(C(=O)O)c1	·	·	–	·	?	·
Cc1ccc(C(=O)Nc2ccc(S(=O)(=O)N3CCOCC3)cc2)cc1Br	–	–	·	–	41	–
[O-]/C(=C(\C(=S)Nc1cccc2ccccc12)[n+]1ccccc1)c1cccs1	–	–	–	–	–	–
CC(C)NC(=O)Nc1cccc2c1O[C@H](CN(C)Cc1ccc(Cl)c(Cl)c1)[C@@H](C)CN([C@@H](C)CO)C2=O	·	·	–	·	·	·
COc1ccc(/C(N)=N/OC(=O)c2ccc(C)c([N+](=O)[O-])c2)cc1	–	–	69.7	–	·	–
Cc1cccc(C)c1NC(=O)C1C(c2ccc3c(c2)OCO3)=Nc2ccccc2N1C(=O)c1ccccc1 (stereo unspecified)	–	–	·	–	–	–
COc1cccc(CNC(=O)C[C@H]2CC[C@@H](NC(=O)C3CCOCC3)[C@@H](CO)O2)c1	·	·	–	·	·	·
COc1ccc(C2(CNC(C)=O)CCCC2)cc1OC	–	–	–	–	·	–
O=C(NNC(=O)c1c(O)c2ccccc2[nH]c1=O)c1ccccc1Br	–	–	–	–	–	0.9
C(/CCc1ccccc1)=N\Nc1nc2ccccc2[nH]1	–	–	·	–	39.6	–
Cc1ccc(S(=O)(=O)Nc2ccc3c(c2)C(=O)N([C@H](C)CO)C[C@@H](C)[C@H](CN(C)Cc2ccc4c(c2)OCO4)O3)cc1	·	·	–	·	·	·
COc1ccc(NC(=O)NCCC2=CCCCC2)cc1	–	12.5	·	–	52.0	–
O=C(CSc1ncnc2c1oc1ccccc12)c1cccs1	–	–	57	–	·	–
Cc1ccc(-c2nc3ccccc3[nH]2)cc1NC(=O)c1ccc2c(c1)OCO2	–	–	45	–	·	–
CCOCCn1c(COc2ccc(C)cc2)nc2ccccc21	–	–	·	–	–	–
Nc1nnc(SCCCOc2ccc(F)cc2)s1	–	–	–	–	–	–
O=C(C[C@H]1C=C[C@@H](NC(=O)Nc2ccc(C(F)(F)F)cc2)[C@@H](CO)O1)NCc1cccc(F)c1	·	·	–	·	·	·
